Test results taken from article PMC5540273 (PLoS ONE, 2017).

Key:
Conditions in all cases: concentration: 1 μM,replicates: in singlicate; n = 1
[1] = system: T1, NIM1
T1 construct: gene MGC42105

[2] = system: NLK
[3] = system: T2, OSR1
T2 construct: gene OXSR1

[4] = system: PAK1
[5] = system: PAK2
[6] = system: PAK3
[7] = system: PAK4
[8] = system: PAK6
[9] = system: PAK7
[10] = system: T3, PCTK1
T3 construct: gene CDK16
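Also: KINOMEscan kinase panel screen.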

| SMILES | %Inh [1] [%] | %Inh [2] [%] | %Inh [3] [%] | %Inh [4] [%] | %Inh [5] [%] | %Inh [6] [%] | %Inh [7] [%] | %Inh [8] [%] | %Inh [9] [%] | %Inh [10] [%] |
| --- | --- | --- | --- | --- | --- | --- | --- | --- | --- | --- |
| CCn1c(-c2nonc2N)nc2c(C#CC(C)(C)O)nc(OCCN)cc21.Cl.Cl [GSK902056] | 10 | 0 | 32 | 11 | 36 | 10 | 68 | 45 | 93.4 | 2 |
| CCN(CC)CCCCNc1ncc2cc(-c3c(Cl)cccc3Cl)c(NC(=O)NC(C)(C)C)nc2n1 | 6 | 81 | 0 | 18 | 2 | 7 | 0 | 0 | 16 | 0 |
| Cl.Cl.NC[C@H](CC1CCCCC1)NC(=O)c1cc(Br)c(-c2ccnc3[nH]ccc23)s1 [GSK1581427] | 22 | 0 | 20 | 38 | 36 | 81 | 12 | 28 | 42 | 3 |
| C[C@@H](Oc1cc(-c2cnn(C3CCNCC3)c2)cnc1N)c1c(Cl)ccc(F)c1Cl | 8 | 0 | 36 | 12 | 9 | 0 | 12 | 0 | 0 | 25 |
| C[C@H]1Oc2cc(cnc2N)-c2c(nn(C)c2C#N)CN(C)C(=O)c2ccc(F)cc21 | 0 | 5 | 0 | 8 | 9 | 36 | 14 | 2 | 11 | 0 |
| Cc1cc(C(=O)Nc2ccc(Oc3ccc4nc(NC(=O)C5CC5)cn4n3)cc2)nn1-c1ccccc1 | 0 | 2 | 0 | 0 | 0 | 3 | 0 | 15 | 0 | 0 |
| C[C@@H]1CCN(C(=O)CC#N)C[C@@H]1N(C)c1ncnc2[nH]ccc12 | 7 | 12 | 0 | 0 | 0 | 1 | 0 | 0 | 0 | 0 |
| CC(C)Nc1cc(-c2ccc3c(N)n[nH]c3c2)nc(N)n1 [GSK2221681] | 0 | 0 | 0 | 34 | 26 | 0 | 0 | 0 | 0 | 0 |
| CNC(=O)c1ccccc1Sc1ccc2c(/C=C/c3ccccn3)n[nH]c2c1 | 8 | 100 | 0 | 9 | 8 | 0 | 2 | 10 | 40 | – |
| Cc1ccc2c(-c3ccncc3)c(-c3ccc(F)cc3)nn2c1.Cl [GW461484] | 13 | 91.3 | 0 | 29 | 30 | 19 | 0 | 7 | 4 | 0 |
| Cc1n[nH]c2ccc(-c3cc(OC[C@@H](N)Cc4ccccc4)cnc3-c3ccoc3)cc12.O=C(O)C(F)(F)F.O=C(O)C(F)(F)F [GSK507358] | 20 | 3 | 12 | 88 | 40 | 27 | 0 | 3 | 56 | 4 |
| Nc1nc(Nc2ccccc2)cc(-c2ccc3c(N)n[nH]c3c2)n1 [GSK2225749] | 15 | 3 | 14 | 27 | 9 | 0 | 0 | 0 | 0 | 0 |
| Cl.Cl.Nc1nc(-c2ccc3c(N)n[nH]c3c2)cc(N2CCCC(NC(=O)c3ccccc3)C2)n1 (stereo not drawn) [GSK2286775] | 2 | 13 | 0 | 6 | 1 | 0 | 0 | 17 | 0 | 5 |
| CCN(CC)CCOc1ccc(Nc2ncc3cc(-c4c(Cl)cccc4Cl)c(=O)n(C)c3n2)cc1 [SB-601273] | 96.4 | 99.3 | 16 | 82 | 17 | 47 | 53 | 41 | – | 0 |
| Cc1ccc(-n2nc(C(C)(C)C)cc2NC(=O)Nc2ccc(OCCN3CCOCC3)c3ccccc23)cc1 [GW839464] | 0 | – | 0 | 0 | 0 | 35 | 10 | 12 | 0 | 0 |
| NC(=O)c1cc(-c2ccccc2)cc2c(C3CCNCC3)c[nH]c12 [GSK301362] | 15 | 28 | 14 | 30 | 27 | 38 | 0 | 0 | 4 | 9 |
| O=C(NCCCN1CCOC1=O)c1cnc(NCc2cc(Cl)ccc2Cl)nc1NC1CCCC1 | 2 | 17 | 0 | 9 | 17 | 0 | 18 | 16 | 2 | 0 |
| O=C(NCCNc1ccnc(NCc2ccc(F)cc2)n1)c1cc2ccccc2s1 [GSK1379944] | 0 | 88 | 11 | 15 | 20 | 0 | 0 | 57 | 0 | 8 |
| C=CC(=O)Nc1cc2c(Nc3ccc(F)c(Cl)c3)ncnc2cc1OCCCN1CCOCC1 [GW781483] | 36 | 0 | 0 | 0 | 14 | 0 | 15 | 0 | 0 | 1 |
| CN(C)CC(O)COc1ccc(Nc2nccc(-c3cnn4nc(N5CCOCC5)ccc34)n2)cc1 (stereo not drawn) [GW767488] | 51 | 11 | 54 | 17 | 34 | 4 | 25 | 30 | 9 | 97.6 |
| Cl.Cl.NC[C@H](Cc1ccc(C(F)(F)F)cc1)NC(=O)c1cc(Br)c(-c2ccnc3[nH]ccc23)s1 [GSK1487252] | 4 | 0 | 0 | 37 | 33 | 83 | 0 | 25 | 33 | 0 |
| Cl.Oc1cc(-c2nc(-c3ccccc3)[nH]c2-c2ccncc2)ccc1Cl [SB-386023] | 0 | 90 | 8 | 0 | 20 | 0 | 0 | 5 | 1 | 0 |
| COc1ccc(C[C@@H](CN)NC(=O)c2cc(Br)c(-c3ccnc4[nH]ccc34)s2)cc1.Cl.Cl [GSK1389063] | 13 | 0 | 34 | 78 | 62 | 93.9 | 89 | 89 | 98.7 | 16 |
| Cc1occc1-c1nc(N)c(OC[C@@H](N)Cc2c[nH]c3ccccc23)cc1-c1cc2c(C)n[nH]c2cn1 [GSK1660450] | 74 | 17 | 13 | 97.8 | 86 | 75 | 0 | 11 | 9 | 10 |
| Cc1cc2cn[nH]c2cc1-c1cccc2c(N)c(C(N)=O)nnc12 | 27 | 0 | 48 | 24 | 10 | 85 | 16 | 12 | 0 | 26 |
| CN(C)CCOc1ccc(-c2cc(-c3c[nH]nc3-c3ccccn3)ccn2)cc1 [GW835314] | 10 | 0 | 0 | 0 | 0 | 24 | 0 | 90 | 4 | 3 |
| CC(C)N1C(=O)Cc2cc(Nc3ncc(C(F)(F)F)c(NCc4cccc(S(C)(=O)=O)c4)n3)ccc21 | 51 | 0 | 5 | 8 | 0 | 19 | 7 | 6 | 25 | 0 |
